Several values for one entry are separate records, joined by “and”; a condition that tells them apart may be missing. Identical values can stand only once. Inconclusive results are not listed. More than one record can exist for a structure, and the calls need not agree. Activity calls are given as the source filed them. How the source made its calls, unless noted: active means hit-call score of the fitted dose curve at least 0.9, where 1 is the maximum; inconclusive means response in the unintended direction; inactive means score below 0.9.
Tests used:
[1] = ATG_VDRE_CIS: Attagene CIS-FACTORIAL HepG2 Assay for human Vitamin D Receptor Element (VDRE) (AID 2282968; active means hit-call score of the fitted dose curve at least 0.9, where 1 is the maximum; inactive means score below 0.9); conditions: HepG2 VDRE cis-reporter transcription, actives raise or lower the signal
In short: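 Transfected HepG2 reporter cells, chemical treatment 24 h. RNA isolated, cDNA amplified with reporter-specific primers, products analysed by capillary electrophoresis. Endpoint fitted in both directions versus DMSO.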

[2] = target: Estrogen receptor (Homo sapiens) (UniProt P03372); experiment: ATG_ERa_TRANS: Attagene TRANS-FACTORIAL HepG2 Assay for human Estrogen Receptor alpha (ERa) (AID 2282970); conditions: HepG2 Attagene TRANS ERa GAL4 reporter, mRNA
Estrogen receptor (Homo sapiens), sequence (P03372 whole entry, looked up, the tested form may be a part): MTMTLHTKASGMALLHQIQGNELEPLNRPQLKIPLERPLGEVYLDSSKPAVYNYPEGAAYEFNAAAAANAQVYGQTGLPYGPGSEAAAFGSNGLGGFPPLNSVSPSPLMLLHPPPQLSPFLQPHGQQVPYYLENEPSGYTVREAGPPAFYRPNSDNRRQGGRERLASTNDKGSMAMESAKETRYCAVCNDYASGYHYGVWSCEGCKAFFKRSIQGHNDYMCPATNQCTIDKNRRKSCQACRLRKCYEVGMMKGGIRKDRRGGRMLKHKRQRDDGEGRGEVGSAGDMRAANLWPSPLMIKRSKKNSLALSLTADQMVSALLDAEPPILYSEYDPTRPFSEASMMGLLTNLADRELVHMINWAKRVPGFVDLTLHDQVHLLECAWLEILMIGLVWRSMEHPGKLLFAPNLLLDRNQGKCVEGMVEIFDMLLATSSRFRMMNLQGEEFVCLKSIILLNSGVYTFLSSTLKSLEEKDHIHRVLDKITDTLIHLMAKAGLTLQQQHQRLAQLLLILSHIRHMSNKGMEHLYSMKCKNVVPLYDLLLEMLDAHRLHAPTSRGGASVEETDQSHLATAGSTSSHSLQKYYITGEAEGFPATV
In short: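 Transfected HepG2 cells carrying GAL4-UAS-driven reporter units were dosed for 24 hours. Total RNA was reverse-transcribed, reporter sequences PCR-amplified, FAM-labelled, HpaI-digested and resolved by capillary electrophoresis. Increases over DMSO control defined activity.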

[3] = target: X-box-binding protein 1 (Homo sapiens) (UniProt P17861); experiment: ATG_Xbp1_CIS: Attagene CIS-FACTORIAL HepG2 Assay for human X-box Binding Protein 1 (XBP1) (AID 2282972; active means hit-call score of the fitted dose curve at least 0.9, where 1 is the maximum; inactive means score below 0.9); conditions: HepG2 XBP1 cis-element reporter, Attagene multiplex; actives raise or lower the signal
X-box-binding protein 1 (Homo sapiens), sequence (P17861 whole entry, looked up): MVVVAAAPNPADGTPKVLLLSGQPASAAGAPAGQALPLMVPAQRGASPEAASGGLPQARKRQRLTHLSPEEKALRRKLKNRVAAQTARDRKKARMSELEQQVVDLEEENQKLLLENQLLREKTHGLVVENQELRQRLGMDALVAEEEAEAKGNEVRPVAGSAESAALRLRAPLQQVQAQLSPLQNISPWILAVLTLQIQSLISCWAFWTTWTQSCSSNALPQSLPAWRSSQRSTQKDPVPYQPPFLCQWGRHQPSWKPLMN
In short: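 Multiplexed cis-reporter readout in transfected HepG2 liver cells. Exposure lasted 24 hours. Activity in either direction was fitted against DMSO as negative control and baseline.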

[4] = ATG_M_19_TRANS: Attagene TRANS-FACTORIAL HepG2 Assay for M19 Transcription Factor (Internal Marker) (AID 2282974); conditions: HepG2 Attagene TRANS-FACTORIAL M19 internal marker reporter
In short: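 Transfected HepG2 (GAL4-UAS MRTUs), 24 h compound, TriZol RNA, DNase-treated RT, reporter PCR, FAM label, HpaI digest, CE fluorescence; gain vs DMSO.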

[5] = target: Steroid hormone receptor ERR1 (Homo sapiens) (UniProt P11474); experiment: ATG_ERRa_TRANS: Attagene TRANS-FACTORIAL HepG2 Assay for human Estrogen-Related Receptor alpha (ERRa) (AID 2282971); conditions: HepG2 Attagene TRANS reporter, ERRa transactivation
Steroid hormone receptor ERR1 (Homo sapiens), sequence (P11474 whole entry, looked up, the tested form may be a part): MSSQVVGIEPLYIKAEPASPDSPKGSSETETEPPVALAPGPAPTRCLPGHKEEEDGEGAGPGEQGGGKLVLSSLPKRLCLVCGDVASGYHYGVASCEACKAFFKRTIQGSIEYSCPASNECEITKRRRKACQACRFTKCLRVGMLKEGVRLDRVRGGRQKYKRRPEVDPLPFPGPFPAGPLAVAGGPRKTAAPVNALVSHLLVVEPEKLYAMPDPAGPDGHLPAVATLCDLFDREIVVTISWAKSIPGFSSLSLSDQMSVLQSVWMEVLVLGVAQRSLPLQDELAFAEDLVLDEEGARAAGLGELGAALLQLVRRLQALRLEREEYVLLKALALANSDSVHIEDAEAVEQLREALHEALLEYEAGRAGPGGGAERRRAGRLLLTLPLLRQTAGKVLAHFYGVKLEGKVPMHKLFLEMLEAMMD
In short: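 HepG2 cells were transiently transfected with multiple GAL4-UAS reporter units, then dosed with compound for 24 h. Total RNA was reverse-transcribed, reporter cDNA PCR-amplified and fluorescently labelled, and fragments resolved by capillary electrophoresis; induction was compared with DMSO.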

[6] = ATG_GAL4_TRANS: Attagene TRANS-FACTORIAL HepG2 Assay for GAL4 (Internal Marker) (AID 2282976); conditions: HepG2 Attagene TRANS GAL4 internal marker reporter
In short: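 Fluorescence from capillary electrophoresis of labelled RT-PCR products quantifies reporter mRNA induction after 24 h dosing of HepG2 cells carrying transfected GAL4-UAS reporter transcription units. Vehicle DMSO serves as baseline.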

[7] = target: Glucocorticoid receptor (Homo sapiens) (UniProt P04150); experiment: ATG_GR_TRANS: Attagene TRANS-FACTORIAL HepG2 Assay for human Glucocorticoid Receptor (GR) (AID 2282978); conditions: HepG2 Attagene TRANS GR reporter, mRNA transcription;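 further: activators score as hits since higher reporter transcript over DMSO is fitted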
Glucocorticoid receptor (Homo sapiens), sequence (P04150 whole entry, looked up): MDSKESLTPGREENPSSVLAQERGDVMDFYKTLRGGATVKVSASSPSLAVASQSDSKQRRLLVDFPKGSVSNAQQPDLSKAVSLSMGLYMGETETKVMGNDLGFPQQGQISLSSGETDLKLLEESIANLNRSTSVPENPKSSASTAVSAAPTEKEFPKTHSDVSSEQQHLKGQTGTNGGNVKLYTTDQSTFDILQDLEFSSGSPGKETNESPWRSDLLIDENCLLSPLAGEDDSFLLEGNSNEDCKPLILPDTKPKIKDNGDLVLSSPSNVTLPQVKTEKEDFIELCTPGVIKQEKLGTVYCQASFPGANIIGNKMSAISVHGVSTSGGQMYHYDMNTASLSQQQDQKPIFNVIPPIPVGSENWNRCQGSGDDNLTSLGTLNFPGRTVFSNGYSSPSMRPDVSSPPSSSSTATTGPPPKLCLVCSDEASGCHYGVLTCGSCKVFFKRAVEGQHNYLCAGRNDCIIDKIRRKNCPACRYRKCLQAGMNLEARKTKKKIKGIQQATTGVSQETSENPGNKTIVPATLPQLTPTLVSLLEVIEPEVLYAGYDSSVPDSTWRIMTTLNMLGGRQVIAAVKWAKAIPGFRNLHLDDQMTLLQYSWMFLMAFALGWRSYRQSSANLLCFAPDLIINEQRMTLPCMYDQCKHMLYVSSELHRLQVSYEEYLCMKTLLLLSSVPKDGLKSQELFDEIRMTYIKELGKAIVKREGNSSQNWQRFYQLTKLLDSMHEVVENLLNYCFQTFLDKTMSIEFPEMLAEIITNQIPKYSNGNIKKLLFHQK
In short: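 After 24 h incubation with test chemical, transfected HepG2 cells were lysed for RNA; reporter cDNA was amplified, FAM-labelled, HpaI-digested and sized on a capillary analyser. Signal gain relative to DMSO was scored.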

[8] = target: Nuclear receptor subfamily 1 group I member 3 (Homo sapiens) (UniProt Q14994); experiment: ATG_CAR_TRANS: Attagene TRANS-FACTORIAL HepG2 Assay for human Constitutive Androstane Receptor (CAR) (AID 2282969); conditions: HepG2 Attagene TRANS-FACTORIAL CAR reporter;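 further: activators raise reporter mRNA above DMSO so AC50 marks induction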
Nuclear receptor subfamily 1 group I member 3 (Homo sapiens), sequence (Q14994 whole entry, looked up, the tested form may be a part): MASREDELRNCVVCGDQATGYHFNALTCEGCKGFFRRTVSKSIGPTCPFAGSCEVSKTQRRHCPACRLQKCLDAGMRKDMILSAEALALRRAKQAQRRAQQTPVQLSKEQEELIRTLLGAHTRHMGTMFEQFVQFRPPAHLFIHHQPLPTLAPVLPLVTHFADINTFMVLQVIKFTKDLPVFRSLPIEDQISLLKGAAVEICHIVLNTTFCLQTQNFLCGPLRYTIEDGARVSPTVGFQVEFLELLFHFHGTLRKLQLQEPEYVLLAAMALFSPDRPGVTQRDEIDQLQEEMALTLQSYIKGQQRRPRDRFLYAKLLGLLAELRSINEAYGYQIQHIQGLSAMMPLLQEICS
In short: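 Steps: transient transfection of HepG2 with multiple GAL4-UAS reporter units; 24 h compound incubation; RNA isolation, RT-PCR, 6-FAM primer extension, HpaI digest; capillary electrophoresis. Gain-of-signal relative to DMSO negative control.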

[9] = target: Androgen receptor (Homo sapiens) (UniProt P10275); experiment: ATG_AR_TRANS: Attagene TRANS-FACTORIAL HepG2 Assay for human Androgen Receptor (AR) (AID 2282973); conditions: HepG2 Attagene TRANS-FACTORIAL AR reporter transcription
Androgen receptor (Homo sapiens), sequence (P10275 whole entry, looked up, the tested form may be a part): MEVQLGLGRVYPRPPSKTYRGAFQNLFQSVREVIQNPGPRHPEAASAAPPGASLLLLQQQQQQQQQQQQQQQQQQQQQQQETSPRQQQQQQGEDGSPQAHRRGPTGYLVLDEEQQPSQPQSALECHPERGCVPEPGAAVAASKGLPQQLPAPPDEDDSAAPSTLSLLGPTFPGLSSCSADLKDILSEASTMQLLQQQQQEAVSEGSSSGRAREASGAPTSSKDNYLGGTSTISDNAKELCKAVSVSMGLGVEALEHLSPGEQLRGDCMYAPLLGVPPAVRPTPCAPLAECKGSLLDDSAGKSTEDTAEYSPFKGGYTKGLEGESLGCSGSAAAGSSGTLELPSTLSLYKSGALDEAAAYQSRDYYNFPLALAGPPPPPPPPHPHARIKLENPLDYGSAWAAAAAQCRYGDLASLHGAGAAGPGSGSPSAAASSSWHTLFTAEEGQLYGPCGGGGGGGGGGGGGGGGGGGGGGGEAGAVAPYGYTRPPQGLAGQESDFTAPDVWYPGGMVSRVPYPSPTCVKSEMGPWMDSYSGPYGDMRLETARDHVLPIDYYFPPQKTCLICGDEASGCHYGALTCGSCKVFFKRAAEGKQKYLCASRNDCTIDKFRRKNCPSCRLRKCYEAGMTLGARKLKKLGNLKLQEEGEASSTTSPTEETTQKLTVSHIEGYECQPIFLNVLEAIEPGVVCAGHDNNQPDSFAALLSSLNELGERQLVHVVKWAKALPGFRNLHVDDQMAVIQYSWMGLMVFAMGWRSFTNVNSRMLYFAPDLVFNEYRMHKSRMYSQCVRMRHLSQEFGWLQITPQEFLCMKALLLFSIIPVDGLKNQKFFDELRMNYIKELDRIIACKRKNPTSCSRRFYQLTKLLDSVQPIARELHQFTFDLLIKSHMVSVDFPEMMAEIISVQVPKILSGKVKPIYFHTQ
In short: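 Transfected HepG2, 24 h treatment, chimeric NR-Gal4 driving GAL4-UAS reporters. mRNA induction by RT-PCR/capillary electrophoresis fluorescence; DMSO as negative control and baseline.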

[10] = target: Estrogen-related receptor gamma (Homo sapiens) (UniProt P62508); experiment: ATG_ERRg_TRANS: Attagene TRANS-FACTORIAL HepG2 Assay for human Estrogen-Related Receptor gamma (ERRg) (AID 2282977); conditions: HepG2 Attagene TRANS reporter, ERRg transactivation;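 further: hits increase reporter signal over DMSO so potencies reflect activators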
Estrogen-related receptor gamma (Homo sapiens), sequence (P62508 whole entry, looked up, the tested form may be a part): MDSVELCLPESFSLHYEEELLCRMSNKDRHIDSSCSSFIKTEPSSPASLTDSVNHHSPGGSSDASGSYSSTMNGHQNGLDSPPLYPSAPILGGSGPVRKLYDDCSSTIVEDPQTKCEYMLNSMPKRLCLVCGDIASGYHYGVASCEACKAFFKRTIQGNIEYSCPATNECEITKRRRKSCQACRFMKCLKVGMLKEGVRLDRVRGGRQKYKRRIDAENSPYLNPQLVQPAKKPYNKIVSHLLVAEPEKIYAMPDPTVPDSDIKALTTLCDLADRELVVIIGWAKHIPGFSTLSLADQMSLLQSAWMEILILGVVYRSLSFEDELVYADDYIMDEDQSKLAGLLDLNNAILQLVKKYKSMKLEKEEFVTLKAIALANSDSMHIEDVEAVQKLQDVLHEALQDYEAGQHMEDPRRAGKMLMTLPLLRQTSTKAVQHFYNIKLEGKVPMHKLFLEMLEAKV
In short: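 Exogenous NR-Gal4 chimera activity was assessed in HepG2 cells bearing transfected GAL4-UAS reporters. After 24 h dosing, total RNA underwent RT-PCR, fluorescent primer extension and HpaI digestion before capillary electrophoresis, with gain of signal scored against DMSO.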

Measured: AC50

CCC[CH2][Sn]([Cl])([Cl])[CH2]CCC
inactive: [4]
active: [1] 1.24 µM | [2] 1.86 µM | [3] 1.2 µM

O=c1[nH]c2ccccc2n1C1CCN(CCCC(c2ccc(F)cc2)c2ccc(F)cc2)CC1
not listed: [8] | [9] | [10]
inactive: all other assays above

CCCCN(CCCC)C(=S)S
active: [1] 24.3 µM | [3] 70.5 µM
inactive: [2]

O=S(=O)(C(Cl)(Cl)Cl)C(Cl)(Cl)Cl
active: [1] 16.7 µM | [3] 15.4 µM
inactive: [2] | [4] | [6]

C[CH2][Hg][S]c1ccccc1C(=O)O
active: [1] 3 µM
inactive: [8] | [9] | [10] | [7]

CC(C)(C)c1ccccc1O
active: [1] 129 µM | [3] 165 µM
inactive: [8] | [4] | [7]

ClCCCCl
inactive: [1] | [8] | [3] | [7]

O=c1oc2ccccc2c(O)c1C(CC(O)c1ccc(-c2ccc(Br)cc2)cc1)c1ccccc1 (configuration not stated)
inactive: [2] | [3] | [4] | [6]
active: [1] 22.4 µM and 8.54 µM | [3] 41.7 µM | [7] 173 µM

CCCCN(CCCC)C(=S)[S-].CCCCN(CCCC)C(=S)[S-].[Ni+2]
inactive: [1] | [2] | [3] | [4] | [6]

CCN(N=O)C(N)=O
inactive: [1] | [2] | [4] | [6] | [7]

COCCl
not listed: [2] | [8] | [10]
inactive: all other assays above

CN(C)CCN(C)C
inactive: [1] | [2] | [3] | [4] | [7]
